Assay outcomes from PubChem BioAssay.
An excerpt weighted towards active compounds, which were near 9% of everything screened.
BAZ2B block: qHTS Assay for Inhibitors of BAZ2B; Bromodomain adjacent to zinc finger domain protein 2B (Homo sapiens), Q9UIF8; AlphaScreen BAZ2B-H3K14Ac peptide displacement; Potency, µM (doses to about 114 µM), inactives show top-dose activity change, negative = inhibition, usual class: inhibitors; actives 4.4% (n = 360,000); further: on the % scale 0 is the no-effect control and ±100 the full control effect; nearly all actives have a fitted effect of over 60% in size
Target sequence (Q9UIF8 whole entry, looked up, the tested form may be a part): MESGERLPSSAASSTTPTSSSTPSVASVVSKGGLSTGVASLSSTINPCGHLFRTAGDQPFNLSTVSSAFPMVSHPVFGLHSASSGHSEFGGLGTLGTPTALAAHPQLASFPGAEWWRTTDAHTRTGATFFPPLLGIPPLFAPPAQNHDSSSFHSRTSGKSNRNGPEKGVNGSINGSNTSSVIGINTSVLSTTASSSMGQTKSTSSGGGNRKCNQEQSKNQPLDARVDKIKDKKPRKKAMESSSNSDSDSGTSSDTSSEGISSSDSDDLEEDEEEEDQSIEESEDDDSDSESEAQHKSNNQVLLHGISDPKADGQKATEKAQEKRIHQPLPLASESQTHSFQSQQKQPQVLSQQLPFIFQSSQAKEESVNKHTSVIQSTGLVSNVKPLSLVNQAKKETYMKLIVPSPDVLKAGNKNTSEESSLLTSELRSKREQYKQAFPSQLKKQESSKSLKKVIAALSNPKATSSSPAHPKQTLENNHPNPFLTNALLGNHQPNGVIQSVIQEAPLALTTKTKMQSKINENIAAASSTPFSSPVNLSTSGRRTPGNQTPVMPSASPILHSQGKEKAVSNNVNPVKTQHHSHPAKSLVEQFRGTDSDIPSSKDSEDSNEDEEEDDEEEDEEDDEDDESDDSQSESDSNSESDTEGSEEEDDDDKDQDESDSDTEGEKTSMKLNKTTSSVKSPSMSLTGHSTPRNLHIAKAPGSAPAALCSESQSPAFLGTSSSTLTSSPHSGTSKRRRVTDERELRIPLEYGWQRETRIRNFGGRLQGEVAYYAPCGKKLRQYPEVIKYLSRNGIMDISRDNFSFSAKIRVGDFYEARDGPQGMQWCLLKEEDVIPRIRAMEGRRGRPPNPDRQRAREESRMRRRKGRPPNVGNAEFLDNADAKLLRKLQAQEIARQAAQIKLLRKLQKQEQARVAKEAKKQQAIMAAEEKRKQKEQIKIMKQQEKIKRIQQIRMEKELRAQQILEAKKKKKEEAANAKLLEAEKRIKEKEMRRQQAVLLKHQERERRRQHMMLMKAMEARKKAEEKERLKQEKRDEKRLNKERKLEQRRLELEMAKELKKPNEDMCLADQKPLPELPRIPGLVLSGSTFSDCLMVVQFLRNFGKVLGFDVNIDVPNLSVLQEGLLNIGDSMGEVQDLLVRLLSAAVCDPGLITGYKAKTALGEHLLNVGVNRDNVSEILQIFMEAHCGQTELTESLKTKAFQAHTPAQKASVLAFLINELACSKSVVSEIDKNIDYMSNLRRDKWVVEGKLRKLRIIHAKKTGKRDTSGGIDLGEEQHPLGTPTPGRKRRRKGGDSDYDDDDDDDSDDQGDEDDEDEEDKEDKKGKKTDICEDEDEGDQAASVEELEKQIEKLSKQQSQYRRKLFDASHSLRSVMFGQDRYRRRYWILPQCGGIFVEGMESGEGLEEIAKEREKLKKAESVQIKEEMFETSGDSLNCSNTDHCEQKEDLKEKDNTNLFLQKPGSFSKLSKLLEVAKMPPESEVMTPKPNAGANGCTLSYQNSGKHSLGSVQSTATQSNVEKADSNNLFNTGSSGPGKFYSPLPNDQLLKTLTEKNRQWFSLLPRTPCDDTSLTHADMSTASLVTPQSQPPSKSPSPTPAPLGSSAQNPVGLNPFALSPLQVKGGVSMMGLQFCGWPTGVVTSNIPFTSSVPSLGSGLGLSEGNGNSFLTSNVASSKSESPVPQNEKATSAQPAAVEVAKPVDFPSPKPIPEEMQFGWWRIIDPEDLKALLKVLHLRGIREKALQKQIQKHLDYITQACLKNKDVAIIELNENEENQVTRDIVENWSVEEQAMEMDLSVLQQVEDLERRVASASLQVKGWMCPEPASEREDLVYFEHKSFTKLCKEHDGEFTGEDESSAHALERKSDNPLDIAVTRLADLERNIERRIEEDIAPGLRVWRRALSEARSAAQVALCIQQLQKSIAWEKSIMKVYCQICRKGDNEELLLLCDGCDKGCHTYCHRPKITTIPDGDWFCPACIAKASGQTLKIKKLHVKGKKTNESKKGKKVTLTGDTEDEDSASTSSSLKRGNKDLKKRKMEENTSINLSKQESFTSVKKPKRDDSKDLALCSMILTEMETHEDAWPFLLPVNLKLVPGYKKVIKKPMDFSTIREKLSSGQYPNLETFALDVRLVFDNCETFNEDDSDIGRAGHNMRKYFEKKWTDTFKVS
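AlphaScreen luminescence quantifies BAZ2B engagement of H3K14Ac peptide; the protein and biotinylated peptide are both at 50 nM final, buffer PBS pH 7.4 with 0.01% Tween-20, all steps at room temperature.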
G9a block: qHTS Assay for Inhibitors of Histone Lysine Methyltransferase G9a | G9a H3K9 monomethylation, AlphaScreen, 2 h | Potency, µM (top dose mostly 102 µM), without a hit: at the top dose activity, negative = inhibition, most hits filed as inhibitors | actives 8.8% (n = 350,000); further: on the % scale 0 is the no-effect control and ±100 the full control effect; nearly all actives have a fitted effect of over 75% in size
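G9a (20 nM) preincubated 15 min RT with compounds, then 500 nM biotinylated H3K9 peptide and 20 uM SAM added; 2 h RT reaction. Monomethyl-H3K9 product detected by AlphaScreen with anti-H3K9me1 antibody, streptavidin donor and anti-rabbit IgG acceptor beads.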
HP1b chromo inh: HTS for Inhibitors of HP1-beta Chromodomain Interactions with Methylated Histone Tails | Chromobox protein homolog 1 (Homo sapiens), P83916 | AlphaScreen HP1-beta / biotin-H3K9me3 peptide binding | Potency, µM (top dose mostly 114 µM), for the others: at the top dose activity change, negative = inhibition, hits mostly inhibitors | actives 0.56% (n = 390,000) | AID 540317, 2011; further: nearly all actives have a fitted effect of over 70% in size
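Compound inhibition of the preformed complex between 50 nM HP1-beta and 50 nM biotinylated H3K9me3 peptide was read by AlphaScreen. Buffer was PBS pH 7.4 with 0.01% Tween-20. Incubations ran 30 min at room temperature, with 10 ug/mL donor/acceptor beads.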
JMJD2A Tudor inh: qHTS Assay for Inhibitors of JMJD2A-Tudor Domain; Lysine-specific demethylase 4A (Homo sapiens), O75164; AlphaScreen JMJD2A-Tudor / H3K4me3 peptide binding; Potency, µM (highest dose often 114 µM), inactives show top-dose activity change, negative = inhibition, most hits filed as inhibitors; actives 4.4% (n = 390,000); further: on the % scale 0 is the no-effect control and ±100 the full control effect; nearly all actives have a fitted effect of over 50% in size
PLK1 PBD block: qHTS for Inhibitors of PLK1-PDB (polo-like kinase 1 - polo-box domain): Primary Screen | Serine/threonine-protein kinase PLK1 (Homo sapiens), P53350 | Plk1 PBD binding of FITC phosphopeptide, fluorescence polarization | Potency, µM, inactives show max response, negative = inhibition, actives largely listed as inhibitors | actives 2.8% (n = 360,000) | AID 720504, 2013; further: series mostly up to about 57 µM; on the % scale 0 is the no-effect control and ±100 the full control effect; nearly all actives have a fitted effect of over 65% in size
12-LOX inh: Primary qHTS assay for inhibitors of human arachidonate 12S-lipoxygenase (ALOX12): Round 2 | actives 1.1% (n = 580,000) | AID 1671190, 2021 | Polyunsaturated fatty acid lipoxygenase ALOX12 (Homo sapiens), P18054 | purified 12hLO, xylenol orange hydroperoxide absorbance | Potency, µM (series often up to 108 µM), for inactives: at the highest dose activity change, negative = inhibition, usual class: inhibitors; further: on the % scale 0 is the no-effect control and ±100 the full control effect
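Purified human 12hLO at 150 nM in 25 mM Hepes, 0.01% Triton X-100, pH 7.0, preincubated 15 min at room temperature with compound. Reaction started with 40 uM arachidonic acid, 30 min at room temperature. Hydroperoxide measured by Fe-xylenol orange, 573/405 nm absorbance ratio.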
Active calls of the source: *; [ ] = dose if it differs, or a comment. The call rests on the fitted dose curve; in most records, active means well fitted curve in the direction sought with a large enough effect; inconclusive means small, poorly fitted or top-dose-only effect, or another doubt; inactive means no such curve, though single readings can be large; an effect the other way counts as inactive or inconclusive. Potency means the concentration at half of the fitted maximal effect.

What do the screens show for `COc1cc(OC)c2c(c1C(CCN1CCN(c3ccccc3)CC1)c1ccc(N(C)C)cc1)OC(=O)CC2c1ccc(N(C)C)cc1` (configuration not stated)?
HP1b chromo inh: inconclusive; JMJD2A Tudor inh: 12.6µM*

What do the screens show for `N#Cc1c(-c2ccccc2)nc(-c2ccccc2)[nH]c1=O`?
BAZ2B block: -34.3%; G9a block: -22.5%; HP1b chromo inh: 37.9%; JMJD2A Tudor inh: -20.1%; PLK1 PBD block: -7.5%; 12-LOX inh: -16.8%

What do the screens show for `COc1cccc(C(=O)N2CCC(N(Cc3ccccc3)C3CCOCC3)CC2)c1`?
12-LOX inh: 42.1%

Results for Cc1ccccc1-n1c(N)cc(=O)[nH]c1=S ?
BAZ2B block: -0.9%; G9a block: -14.9%[59 µM]; HP1b chromo inh: 1.7%; JMJD2A Tudor inh: -11.7%; PLK1 PBD block: -3.9%; 12-LOX inh: -21.5%

What do the screens show for `C=C1C(=O)C=C2CN(C(=O)c3ccccc3)[C@@](Cc3ccc(F)cc3)(C(=O)OC)[C@@H]12`?
BAZ2B block: -7.4%; G9a block: 8.91µM*; HP1b chromo inh: 10.8%; JMJD2A Tudor inh: -29.0%; PLK1 PBD block: 16.8µM*

Results for CCOc1ccc2c(c1)cc(C(=O)Nc1cccc(OC)c1)n2C ?
12-LOX inh: 12.1%

Results for Cc1c(NC(=O)CN2CCN(c3ccccc3)CC2)c(=O)n(-c2ccccc2)n1C ?
BAZ2B block: 6.6%; G9a block: -6.5%; HP1b chromo inh: 32.2%; JMJD2A Tudor inh: -14.3%; PLK1 PBD block: -5.8%; 12-LOX inh: 0.0%

Results for COCCNC(=O)[C@H]1C[C@H](Oc2cccnc2)CN1C(=O)c1cccc(C)c1 ?
12-LOX inh: 8.3%

Results for N#C/C(=C/C1=Cc2cc(Cl)ccc2OC1)c1nc2ccccc2[nH]1 ?
12-LOX inh: 15.8µM*

What do the screens show for `O=C(CCC1CCCN(C(=O)c2ccsc2)C1)NCc1ccc(F)c(F)c1` (configuration not stated)?
BAZ2B block: -9.8%; G9a block: inconclusive; HP1b chromo inh: 20.7%; JMJD2A Tudor inh: -11.9%; PLK1 PBD block: -10.2%; 12-LOX inh: 20.4%

What do the screens show for `O=C(NCCCn1ccnc1)/C(=C/c1ccco1)NC(=O)c1cccs1`?
BAZ2B block: 79.4µM*; G9a block: inconclusive; HP1b chromo inh: 30.1%; JMJD2A Tudor inh: -8.3%[11.4 µM]; PLK1 PBD block: -9.7%; 12-LOX inh: 7.0%

How did NC(=O)C1CCN(c2oc(-c3ccccc3F)nc2S(=O)(=O)c2ccc(Cl)cc2)CC1 do in these assays?
BAZ2B block: -25.0%; G9a block: inconclusive; HP1b chromo inh: 53.3%; JMJD2A Tudor inh: -20.1%; PLK1 PBD block: -11.2%; 12-LOX inh: inconclusive

How did O=C(Nc1ccc(S(=O)(=O)NCc2ccco2)cc1)c1cccc(F)c1 do in these assays?
BAZ2B block: -29.1%; G9a block: 56.2µM*; HP1b chromo inh: -16.3%; JMJD2A Tudor inh: -20.1%; PLK1 PBD block: -6.7%; 12-LOX inh: 11.6%

What do the screens show for `CC(C)N(C(=O)[C@H]1CC(CC(=O)NCc2ccco2)C(=O)N2CCc3c([nH]c4ccccc34)[C@]12C)C(C)C` (some centres not stated)?
HP1b chromo inh: 14.6%; JMJD2A Tudor inh: -25.3%; PLK1 PBD block: -1.9%; 12-LOX inh: -11.3%

Results for Nc1ccccc1O ?
BAZ2B block: -22.9%; G9a block: -2.2%[0.501 µM]; HP1b chromo inh: 1.6%; JMJD2A Tudor inh: -18.6%; PLK1 PBD block: -7.5%

Results for CCC(CC)NC(=O)CCC(=O)c1ccc2c(c1)OCCCO2 ?
12-LOX inh: 32.1%

What do the screens show for `CC1Cc2cc(S(=O)(=O)CCC(=O)NC3CCCCC3)ccc2N1C(=O)C1CC1` (configuration not stated)?
BAZ2B block: -3.4%; G9a block: 25.6%; HP1b chromo inh: 49.3%; JMJD2A Tudor inh: 3.0%; PLK1 PBD block: 1.3%; 12-LOX inh: 20.1%

Results for COc1ccc(C2C(C#N)=C(N)N(c3cccnc3)C3=C2C(=O)CC(C)(C)C3)cc1OC (configuration not stated) ?
BAZ2B block: -28.9%; G9a block: 35.5µM*; HP1b chromo inh: 53.5%; JMJD2A Tudor inh: -11.0%; PLK1 PBD block: -19.3%; 12-LOX inh: 9.6%

Results for CC(=O)C(C(C)=O)C1(O)C(=O)c2ccccc2C1=O ?
BAZ2B block: -2.2%; G9a block: 50.1µM*; HP1b chromo inh: 51.3%; JMJD2A Tudor inh: -5.5%; PLK1 PBD block: -11.8%; 12-LOX inh: inconclusive

Results for Cc1ccccc1C(=O)NC(CC(C)C)C(=O)OCc1cc(=O)n2cc(Br)ccc2n1 (configuration not stated) ?
BAZ2B block: -3.4%; G9a block: 24.1%[59 µM]; HP1b chromo inh: 16.3%; JMJD2A Tudor inh: -10.4%; PLK1 PBD block: -3.0%; 12-LOX inh: 2.3%

How did CCc1nnc(N/N=C/c2c(Cl)cccc2Cl)n1N do in these assays?
BAZ2B block: -4.3%; G9a block: -7.0%; HP1b chromo inh: 26.6%; JMJD2A Tudor inh: -31.0%; PLK1 PBD block: -5.1%; 12-LOX inh: 14.5%

Results for CCOC(=O)C1=C(C)OC(N)=C(C#N)C1c1cc(SCC)oc1C (configuration not stated) ?
BAZ2B block: inconclusive; G9a block: 44.7µM*; HP1b chromo inh: 21.3%; JMJD2A Tudor inh: -18.5%; PLK1 PBD block: -15.1%; 12-LOX inh: -11.2%

How did Cc1ccc(NC2Nc3cc(C)nn3S2)c(C)c1 (configuration not stated) do in these assays?
BAZ2B block: -25.3%; G9a block: 1.12µM*; HP1b chromo inh: 11.8%; JMJD2A Tudor inh: inconclusive; PLK1 PBD block: inconclusive; 12-LOX inh: 39.8µM*

What do the screens show for `O=C(CSc1nnc(C2COc3ccccc3O2)o1)Nc1nccs1` (configuration not stated)?
BAZ2B block: 39.8µM*; G9a block: 0.2%; HP1b chromo inh: 48.2%; JMJD2A Tudor inh: 79.4µM*; PLK1 PBD block: -1.3%

How did CCn1cc(C(=O)O)c(=O)c2cc(F)c(N3CCN(C(=S)NC(=O)c4ccccc4F)CC3)cc21 do in these assays?
BAZ2B block: inconclusive; G9a block: inconclusive; HP1b chromo inh: 7.1%; JMJD2A Tudor inh: inconclusive; PLK1 PBD block: -14.9%; 12-LOX inh: 10.9%

How did CCN(c1cccc(C)c1)S(=O)(=O)c1nnc(NC(=O)c2cccs2)s1 do in these assays?
BAZ2B block: 3.55µM*; G9a block: 3.16µM*; HP1b chromo inh: inconclusive; JMJD2A Tudor inh: inconclusive; 12-LOX inh: -8.3%

How did CCc1nnc(NC(=O)C2CCC(CNc3c(N4CCC(C)CC4)c(=O)c3=O)CC2)s1 (configuration not stated) do in these assays?
BAZ2B block: -11.9%; G9a block: -37.4%; HP1b chromo inh: 45.7%; JMJD2A Tudor inh: 9.2%; PLK1 PBD block: -4.5%; 12-LOX inh: -11.1%
